Among the data in PubChem BioAssay (Tox21) are Potency values, retold here.

Assay [1] is described as follows: Nuclear factor erythroid 2-related factor 2/antioxidant responsive element (Nrf2/ARE) small molecule agonists: qHTS cell viability counter screen in human keratinocytes (AID 1919968; active = well fitted cell-killing curve with a large enough effect in the repeat runs; also: nearly all actives have a fitted effect of over 55% in size). A digest of the protocol: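 In human HaCaT keratinocytes stably expressing an ARE-driven luciferase, compound exposure lasted 23 h at 37 C under 5% CO2. Viable cells are quantified with a protease-based fluorogenic reagent (CellTiter-Fluor) read 1 h after addition.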
For orientation: Quantitative high-throughput screening tests each substance at several concentrations.

Assay [2] in a line: Nuclear factor erythroid 2-related factor 2/antioxidant responsive element (Nrf2/ARE) small molecule agonists: luciferase reporter gene qHTS assay in human keratinocytes (AID 1919969). Also: nearly all actives have a fitted effect of over 35% in size. In general terms: A reporter such as luciferase makes a cellular process visible.
Assay [3] deals with Gonadotropin-releasing hormone receptor (Homo sapiens) (UniProt P30968). Nature of the assay: Human gonadotropin-releasing hormone receptor (GnRHR) small molecule agonists, calcium flux assay in GnRHR-HEK293 cells (AID 1920063). Also: nearly all actives have a fitted effect of over 35% in size. A digest of the protocol:
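Intracellular calcium rise is the read-out: engineered human GnRHR HEK293 cells, dye-loaded, are exposed to DMSO-dissolved compounds and fluorescence at Ex/Em 480/540 is tracked for 3 min.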
A general note: A change in cytosolic calcium serves as a functional read-out for many receptors and channels.

Assay [4] is described as follows: G protein-coupled receptor (GPCR) small molecule agonists, calcium flux assay: HEK293 wild type cell line counter screen (AID 1920065). A digest of the protocol: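 Fluorescence intensity signals activation. After overnight (18 h) culture and a 1 h calcium dye load at 37 C, compounds are added by pin tool and the plate read at 480/540 nm for 3 min in 1 s steps.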

Assay [5] can be described thus: p53 small molecule agonists, cell-based qHTS assay with rat liver microsomes (AID 1963578). A digest of the protocol: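 Compound in DMSO added to p53RE-bla cells 5 h post-plating; rat microsomes/NADPH 0.5 mg/mL final; 16 h, 37 C; LiveBLAzer 2 h RT.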
The nature of assay [6]: p53 small molecule agonists, cell-based qHTS assay with human liver microsomes: qHTS cell viability counter screen (AID 1963579). Also: nearly all actives have a fitted effect of over 45% in size. A digest of the protocol: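 HLM-supplemented (0.5 mg/mL final) and NADPH-supplemented (0.5 mg/mL final) p53RE-bla cultures, 4,000 cells per well, were dosed with compounds in DMSO for 16 h at 37 C; luminescent ATP detection (CellTiter-Glo, 30 min, room temperature) quantified surviving cells.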

The nature of assay [7]: p53 small molecule agonists, cell-based qHTS assay with rat liver microsomes: qHTS cell viability counter screen (AID 1963580). Also: nearly all actives have a fitted effect of over 45% in size. A digest of the protocol:
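After the beta-lactamase ratio was read, CellTiter-Glo was added to the same wells and luminescence measured at 30 min; cells had been treated 16 h at 37 C with compounds, rat liver microsomes and NADPH (0.5 mg/mL final each).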

Assay [8] in a line: p53 small molecule agonists, cell-based qHTS assay (AID 1963582; active = well fitted activation curve with a large enough effect in the signal ratio in the repeat runs, not every such curve was filed as active; the % refers to the signal ratio). A digest of the protocol:
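After plating, p53RE-bla cells sat 5 h in the incubator; compounds or DMSO vehicle were pinned in; a 16 h incubation at 37 C followed; FRET substrate was added and, 2 h later at RT, fluorescence was measured.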

In assay [9] the target is 5-hydroxytryptamine receptor 2A (Homo sapiens) (UniProt P28223). Nature of the assay: 5-hydroxytryptamine receptor 2A (HTR2A) small molecule antagonists, cell-based qHTS assay (AID 1963586). Also: nearly all actives have a fitted effect of over 45% in size. Also: potency is read from the fitted curve at half-maximal effect. A digest of the protocol: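 CHO cells stably expressing human HTR2A were plated for 18 h at 37 C, then loaded with calcium dye for 1 h. Compounds were preincubated 5 min at room temperature before DOI (4 nM solution) was added. Kinetic fluorescence was read for 3 min.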
Sequence of 5-hydroxytryptamine receptor 2A (Homo sapiens) (P28223 whole entry, looked up): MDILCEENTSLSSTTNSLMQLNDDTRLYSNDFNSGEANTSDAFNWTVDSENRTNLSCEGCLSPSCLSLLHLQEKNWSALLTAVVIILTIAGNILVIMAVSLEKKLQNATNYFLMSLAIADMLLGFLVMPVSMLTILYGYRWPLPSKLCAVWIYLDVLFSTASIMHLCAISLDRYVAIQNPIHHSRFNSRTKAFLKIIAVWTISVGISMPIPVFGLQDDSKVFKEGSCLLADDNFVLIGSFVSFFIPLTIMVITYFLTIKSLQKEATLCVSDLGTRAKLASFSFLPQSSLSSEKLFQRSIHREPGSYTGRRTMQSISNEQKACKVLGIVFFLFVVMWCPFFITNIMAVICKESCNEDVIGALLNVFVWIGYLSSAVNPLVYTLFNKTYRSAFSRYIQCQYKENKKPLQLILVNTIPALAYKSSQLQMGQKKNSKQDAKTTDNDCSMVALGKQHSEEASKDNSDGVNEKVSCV

For assay [10] the target is unchanged. Nature of the assay: 5-hydroxytryptamine receptor 2A (HTR2A) small molecule agonists, cell-based qHTS assay (AID 1963587). Also: nearly all actives have a fitted effect of over 30% in size. A digest of the protocol:
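CHO cells stably expressing human HTR2A, plated 18 h, loaded with calcium dye 1 h at 37 C. Agonist mode: compounds added and intracellular calcium fluorescence recorded kinetically for 2 min at 1 sec intervals.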

Assay [11] deals with Muscarinic acetylcholine receptor M1 (Homo sapiens) (UniProt P11229). As to the kind of experiment: Cholinergic receptor muscarinic 1 (CHRM1) small molecule antagonists, cell-based qHTS assay (AID 1963588). Also: nearly all actives have a fitted effect of over 40% in size. A digest of the protocol:
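Compounds were tested at 15 concentrations in three independent runs. Dye-loaded CHRM1-CHO cells were exposed 5 min at room temperature before stimulation by acetylcholine added at 50nM. Intracellular calcium was read kinetically on FDSS for 3 min.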

For assay [12] the target is unchanged. Nature of the assay: Cholinergic receptor muscarinic 1 (CHRM1) small molecule agonists, cell-based qHTS assay (AID 1963589). Also: nearly all actives have a fitted effect of over 35% in size. A digest of the protocol:
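Fluorescent calcium dye reports M1 activation in stably transfected CHO cells. Compounds, 15 concentrations, added after 1 h dye loading at 37 C; kinetic reading at 1 sec intervals.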

Assay [13] is described as follows: cAMP Responsive Elements (CRE) small molecule agonists, cell-based qHTS assay (AID 1963590). A digest of the protocol:
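Compound exposure lasted 3 h at 37 C/5% CO2 in CRE-bla HEK 293T cells grown in assay medium with 10% dialyzed FBS and 25 mM HEPES. Reporter signal came from LiveBLAzer B/G FRET substrate, 2 h, room temperature.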

The nature of assay [14]: cAMP Responsive Elements (CRE) small molecule antagonists, cell-based qHTS assay (AID 1963591; active = well fitted inhibition curve with a large enough effect in the signal ratio in the repeat runs, not every such curve was filed as active; the % refers to the signal ratio). A digest of the protocol: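 Stimulation used NKH477 at a final 0.25 uM for 3 h in compound-treated CRE-bla HEK293T cells, seeded 18 h beforehand. Reporter activity was measured with LiveBLAzer B/G FRET substrate after 2 h at room temperature.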
Assay [15] has as its target Beta-2 adrenergic receptor (Homo sapiens) (UniProt P07550). As to the kind of experiment: Adrenergic beta2 receptor (ADRB2) small molecule antagonists, cell-based qHTS assay (AID 1963592). Also: series mostly up to about 92 µM; nearly all actives have a fitted effect of over 50% in size. A digest of the protocol:
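Assay format: CHO-ADRB2 cells, 18-20hr seeding at 37C/5% CO2, then compound plus 1nM isoproterenol agonist mix for 0.5hr RT. Homogeneous time-resolved fluorescence cAMP detection after 1hr, expressed as 665/615 nm ratio.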

Assay [16] has the same target. As to the kind of experiment: Adrenergic beta2 receptor (ADRB2) small molecule agonists, cell-based qHTS assay (AID 1963593).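 Also: CHO cells stably overexpressing human ADRB2.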 A digest of the protocol: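 CHO cells stably over-expressing ADRB2 were plated overnight at 37C, then dosed with compounds plus a stimulation mix containing 100uM IBMX and 25uM Ro-20-1724 for 0.5hr at room temperature. cAMP was measured by HTRF competition, 1hr.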

Assay [17] addresses D(2) dopamine receptor (Homo sapiens) (UniProt P14416). As to the kind of experiment: Dopamine D2 receptor (DRD2) small molecule agonists, cell-based qHTS assay (AID 1963594). Also: nearly all actives have a fitted effect of over 35% in size. A digest of the protocol:
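HEK293 cells stably expressing human DRD2, pre-treated with PDE inhibitor Ro20-1724 (0.1 mM final) and compound 10 min at room temperature, then stimulated with NKH477 (200nM […]) for 30 min. cAMP read by HTRF (665/620 nm).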

Assay [18] has the same target. As to the kind of experiment: Dopamine D2 receptor (DRD2) small molecule antagonists, cell-based qHTS assay (AID 1963595; active = well fitted inhibition curve with a large enough effect in the signal ratio in the repeat runs, with a control signal flat; the % refers to the signal ratio). A digest of the protocol:
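Antagonist mode in DRD2-HEK293 cells: after compound addition with 0.1 mM Ro20-1724, cells received quinpirole (12 nM) and NKH477 (200 nM) for 30 min at room temperature; HTRF cAMP read after 1 h detection.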

The nature of assay [19]: p53 small molecule agonists, cell-based qHTS assay: qHTS cell viability counter screen (AID 1963581). Also: nearly all actives have a fitted effect of over 45% in size. A digest of the protocol:
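Luminescence from CellTiter-Glo, reflecting ATP content, serves as the cytotoxicity measure; it is taken after the 2 h reporter substrate step in HCT-116 p53RE-bla cells dosed for 16 h at 37 C.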

Unmarked numbers belong to inactive results. Records with an inconclusive call do not appear. Activity calls are given as the source filed them. Unless noted, calls follow the shape of the full dose curve.

Sequence of Gonadotropin-releasing hormone receptor (Homo sapiens) (P30968 whole entry, looked up): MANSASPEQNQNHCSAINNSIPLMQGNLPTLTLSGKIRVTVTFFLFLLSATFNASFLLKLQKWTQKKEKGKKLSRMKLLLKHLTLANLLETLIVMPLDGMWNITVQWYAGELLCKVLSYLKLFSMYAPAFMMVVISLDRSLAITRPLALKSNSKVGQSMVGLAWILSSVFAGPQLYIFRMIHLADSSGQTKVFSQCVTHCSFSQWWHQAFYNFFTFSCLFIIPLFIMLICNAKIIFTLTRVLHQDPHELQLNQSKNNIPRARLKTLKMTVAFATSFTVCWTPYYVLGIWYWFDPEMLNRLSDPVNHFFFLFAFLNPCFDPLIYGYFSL
Sequence of Muscarinic acetylcholine receptor M1 (Homo sapiens) (P11229 whole entry, looked up): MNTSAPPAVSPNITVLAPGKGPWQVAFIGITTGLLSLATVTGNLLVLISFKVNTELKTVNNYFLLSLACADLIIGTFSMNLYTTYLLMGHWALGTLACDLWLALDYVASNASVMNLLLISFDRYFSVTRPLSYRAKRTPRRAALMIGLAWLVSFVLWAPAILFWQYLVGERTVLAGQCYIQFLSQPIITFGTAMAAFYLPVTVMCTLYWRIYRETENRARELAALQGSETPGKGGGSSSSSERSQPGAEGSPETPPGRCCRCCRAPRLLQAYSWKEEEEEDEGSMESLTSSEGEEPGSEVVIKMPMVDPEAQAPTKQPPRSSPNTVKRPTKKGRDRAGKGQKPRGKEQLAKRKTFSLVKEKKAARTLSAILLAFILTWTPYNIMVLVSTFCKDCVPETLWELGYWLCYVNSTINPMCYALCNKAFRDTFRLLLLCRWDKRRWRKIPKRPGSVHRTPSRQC
Sequence of Beta-2 adrenergic receptor (Homo sapiens) (P07550 whole entry, looked up): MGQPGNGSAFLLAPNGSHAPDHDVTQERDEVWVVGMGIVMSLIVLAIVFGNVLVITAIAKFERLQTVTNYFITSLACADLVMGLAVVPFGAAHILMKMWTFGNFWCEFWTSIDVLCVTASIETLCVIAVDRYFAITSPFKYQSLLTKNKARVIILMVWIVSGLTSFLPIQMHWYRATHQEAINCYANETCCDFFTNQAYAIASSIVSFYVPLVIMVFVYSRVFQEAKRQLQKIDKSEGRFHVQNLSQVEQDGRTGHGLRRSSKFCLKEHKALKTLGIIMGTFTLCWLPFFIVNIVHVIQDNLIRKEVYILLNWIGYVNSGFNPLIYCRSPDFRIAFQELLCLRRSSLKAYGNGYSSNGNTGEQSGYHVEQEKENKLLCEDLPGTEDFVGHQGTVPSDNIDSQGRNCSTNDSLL
Sequence of D(2) dopamine receptor (Homo sapiens) (P14416 whole entry, looked up): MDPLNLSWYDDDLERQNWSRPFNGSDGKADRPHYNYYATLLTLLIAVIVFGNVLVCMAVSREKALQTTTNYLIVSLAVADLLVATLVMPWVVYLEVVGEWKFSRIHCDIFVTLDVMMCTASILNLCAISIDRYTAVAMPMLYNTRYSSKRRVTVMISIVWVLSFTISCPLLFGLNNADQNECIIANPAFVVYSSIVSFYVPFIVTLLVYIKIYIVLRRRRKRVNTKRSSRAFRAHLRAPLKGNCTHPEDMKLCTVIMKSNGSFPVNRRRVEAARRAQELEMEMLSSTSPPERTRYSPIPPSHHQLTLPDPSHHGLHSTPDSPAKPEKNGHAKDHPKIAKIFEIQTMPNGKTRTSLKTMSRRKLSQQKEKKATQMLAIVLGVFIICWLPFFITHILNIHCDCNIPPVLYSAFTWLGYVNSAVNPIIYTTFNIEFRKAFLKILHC

In the case of `O=C(O)[C@H](O)c1ccccc1`, the Potency entry in [1], in assay [2], in assay [3], in [4], in [5] and in assay [6] was “inactive” throughout. The Potency result in assay [7], in [8], in assay [9], in [10], in assay [11] and in [12] was “inactive” throughout. The Potency entry in [13], in [14], in [15], in assay [16], in [17] and in assay [18] was “inactive” throughout.
For the molecule `NC(=O)c1ccccc1`, the Potency result in [1], in [2], in [3], in [4], in [6] and in assay [7] was “inactive” in each case. The Potency result in assay [19], in assay [9], in [10], in [11], in assay [12] and in [13] was “inactive” throughout. Moreover, the Potency entry in [14], in assay [15], in [16] and in [17] was “inactive” throughout.
Regarding `c1ccc(-c2nc[nH]c2-c2ccccc2)cc1`, the Potency result in assay [1], in [2], in assay [3], in assay [4], in assay [6] and in assay [7] was “inactive” each time. Further, the Potency entry in [19], in assay [10], in assay [11], in assay [12], in [13] and in assay [14] was “inactive” each time. Besides, the Potency entry in assay [15], in assay [16], in assay [17] and in assay [18] was “inactive” each time. For the same molecule, the Potency in [9] was 3650 nM (active).
In the case of `CCCCCCC(=O)c1ccccc1`, the Potency entry in assay [1], in assay [2], in [3], in assay [4], in assay [6] and in [7] was “inactive” each time. In addition, the Potency entry in assay [19], in assay [9], in [10], in [11], in assay [12] and in assay [13] was “inactive” each time. The Potency entry in assay [14], in assay [15], in assay [16], in [17] and in assay [18] was “inactive” each time.
`CCNCCO`: the Potency entry in assay [1], in [2], in assay [3], in assay [4], in assay [6] and in [7] was “inactive” throughout. Moreover, the Potency result in assay [19], in [9], in [10], in [11], in [12] and in [13] was “inactive” throughout. The Potency result in assay [14], in [15], in assay [16], in assay [17] and in assay [18] was “inactive” in each case.
On to `CC(=O)OC(C(=O)c1ccccc1)c1ccccc1` (stereo not given), for which the Potency result in [1], in [2], in [3], in assay [4], in [5] and in assay [6] was “inactive” throughout. For the same molecule, the Potency result in [7], in assay [19], in assay [8], in [11], in assay [12] and in assay [14] was “inactive” each time. Further, the Potency entry in [15] and in assay [17] was “inactive” each time. In assay [9], the Potency was 1.1 nM (active).
On to `C[C@H]1[C@@H](c2ccccc2)NC(=O)N1C`, for which the Potency entry in [1], in assay [2], in [3], in assay [4], in assay [6] and in [7] was “inactive” each time. Also, the Potency entry in assay [19], in assay [9], in assay [10], in [11], in assay [12] and in assay [13] was “inactive” in each case. Besides, the Potency result in assay [14], in [15] and in [18] was “inactive” throughout.
